Vaccinia Venus = qHTS for Stage-Specific Inhibitors of Vaccinia Orthopoxvirus: Venus Reporter Primary qHTS; 0.46% of 330,000 active; Vaccinia virus Venus reporter expression, fluorescence; Potency, µM (titrated, usually from 36.5 µM), actives largely listed as inhibitors; AID 720580, 2013; calls by dose curve; tested in A549 cells; further: nearly all actives have a fitted effect of over 30% in size
MARV entry inh = qHTS for inhibitors of binding or entry into cells for Marburg Virus | Marburg virus pseudotyped entry inhibition, cell reporter | Potency, µM (series often up to 37.8 µM), hits mostly inhibitors | 1.8% of 300,000 active | AID 540276, 2011; calls by dose curve; tested in HEK293 cells
FMDV inh = High Throughput Screening for Foot and Mouth Disease Virus Antivirals; 1.2% of 410,000 active; AID 1159524, 2015; FMDV antiviral cell-based qHTS; Potency, µM (highest dose often 57.9 µM), usual class: inhibitors; calls by dose curve; tested in HEK293T cells; further: read-out not given here; nearly all actives have a fitted effect of over 45% in size
Lassa entry inh = qHTS for Inhibitors of binding or entry into cells for Lassa Virus; Lassa virus pseudotype entry inhibition, cell reporter; Potency, µM (doses to about 37.9 µM), usual class: inhibitors; 1.2% of 300,000 active; calls by dose curve; tested in HEK293 cells; further: nearly all actives have a fitted effect of over 50% in size
Vaccinia mCherry = qHTS for Stage-Specific Inhibitors of Vaccinia Orthopoxvirus: mCherry Reporter Primary qHTS; 0.63% of 310,000 active; Vaccinia virus mCherry reporter infection, fluorescence; Potency, µM (top dose mostly 36.5 µM), most hits filed as inhibitors; calls by dose curve; tested in A549 cells; further: nearly all actives have a fitted effect of over 35% in size
HCMV inh = qHTS Assay for inhibitors of the human cytomegalovirus (HCMV); HFF cells, HCMV-luciferase reporter, 72 h; active compounds read low; activity change, negative = inhibition, % at 57.5 µM; 4.5% of 410,000 active; in the data active means activity change below about -60%; inconclusive means no clear call, values can overlap the other calls; inactive means above about -39%
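Screen run at 2 compound doses on HFFs infected with reporter HCMV, MOI 1 PFU/cell. Luciferase activity from cell lysates at 72 h post infection gave inhibition relative to buffer-only and Salinomycin wells.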
Large screens that a line does not name were inactive; ! = not confirmed by another sample. Only some compounds are listed: those with a hit (about 6.5% of all), similar ones and a draw of the others.

O=C(NCc1ccco1)c1ccc(N2CCOCC2)c([N+](=O)[O-])c1	Lassa entry inh inconclusive, HCMV inh inconclusive
COC(=O)C1=C(C(=O)OC)[C@@H]2N(C)c3ccc(OC)cc3[C@@]23C[C@@H](C(=O)OC)N(C(=O)c2ccc(Br)cc2)C3=N1	Vaccinia Venus 11µM, FMDV inh inconclusive, Vaccinia mCherry inconclusive (no result: MARV entry inh, Lassa entry inh)
O=S(=O)(c1ccc(NC(=S)NCc2ccncc2)cc1)N1CCCCC1	MARV entry inh inconclusive, HCMV inh -65
COc1ccc(C(C)n2c(C)c3c(C)nnc(C)c3c2C)cc1 (configuration not stated)	Vaccinia Venus inconclusive, MARV entry inh inconclusive, Vaccinia mCherry inconclusive, HCMV inh -81!
OC1(c2ccccc2)CCN(Cc2ccccc2)C2CCCCC21 (configuration not stated)	Vaccinia Venus inconclusive, MARV entry inh 8.9µM, Lassa entry inh inconclusive
Cc1c(Cl)cccc1NC(=S)NCc1ccc(Cl)cc1	MARV entry inh inconclusive, HCMV inh inconclusive
COc1ccccc1CCNC(=O)c1cc(-c2ccccn2)nc2ccccc12	none
CCC(C)Sc1cccc(-c2nc3cnccn3c2NC2CCCCC2)c1 (configuration not stated)	Vaccinia Venus inconclusive, Vaccinia mCherry inconclusive (no result: MARV entry inh, Lassa entry inh)
COc1ccc(OCC(=O)NCC2(N3CCN(C)CC3)CCCCC2)cc1	none
O=c1c2ccccc2nc(SCc2cn3ccsc3n2)n1-c1ccc(F)cc1	Vaccinia Venus inconclusive, MARV entry inh inconclusive, FMDV inh inconclusive, Lassa entry inh 11.2µM, HCMV inh -77.4 (no result: Vaccinia mCherry)
Cc1cc(NC(=O)CSc2nnnn2-c2ccccc2C)no1	HCMV inh -113
c1ccc(-c2cc3ccccc3nc2N2CCCC2)cc1	HCMV inh -61 (no result: Vaccinia mCherry)
CCOc1ccc(N(CC(=O)NC2CCCCC2)S(=O)(=O)c2ccc(C)cc2)cc1	none
COc1cc2nc(N3CCN(C(=O)C4COc5ccccc5O4)CC3)nc(N)c2cc1OC (configuration not stated)	MARV entry inh 12µM, Lassa entry inh inconclusive
CC1CCN(CCCNC(=O)c2ccc(CSCc3cccc(Cl)c3)o2)CC1	MARV entry inh 12µM (no result: Vaccinia Venus, Vaccinia mCherry)
N#C/C(=C\c1ccc(OCc2ccc(Cl)cc2Cl)cc1)c1nc2ccccc2[nH]1	none (no result: MARV entry inh)
CCOC(=O)N1CCN(c2ccnc3cc(Cl)ccc23)CC1	MARV entry inh inconclusive, HCMV inh -62.5
Cn1c(=O)c2c(nc(NCC3CCCC(CN)C3)n2Cc2ccc(Cl)cc2Cl)n(C)c1=O (configuration not stated)	HCMV inh -99.2 (no result: Vaccinia Venus, MARV entry inh, Lassa entry inh, Vaccinia mCherry)
Cc1cc(C(=O)N/N=C/c2cccc(OC(=O)c3cccc(Br)c3)c2)n[nH]1	HCMV inh -71 (no result: Vaccinia Venus, MARV entry inh, Lassa entry inh, Vaccinia mCherry)
Cc1cccc(C)c1OCc1nc2ccccc2c(=O)n1/N=C/c1c[nH]c2ccccc12	Vaccinia Venus inconclusive, MARV entry inh inconclusive, FMDV inh inconclusive, Lassa entry inh 2.51µM, Vaccinia mCherry inconclusive
CCCCOc1ccc(S(=O)(=O)Nc2ccc(-c3ccc(N4CCCCC4)nn3)cc2)cc1	none (no result: MARV entry inh)
C[C@H]1CCCCO[C@H](CN(C)CC2CCCCC2)[C@@H](C)CN([C@@H](C)CO)C(=O)c2cc(NS(=O)(=O)c3ccccc3)ccc2O1	Vaccinia Venus inconclusive, HCMV inh -62.9 (no result: MARV entry inh, Lassa entry inh)
COCCNC(=O)/C(C#N)=C/C=C/c1ccccc1[N+](=O)[O-]	MARV entry inh inconclusive, FMDV inh inconclusive, Lassa entry inh inconclusive, HCMV inh -96
Cc1ccc2c(c1)C(=O)C1(O)CCN(c3ccccc3)C1=N2 (configuration not stated)	none (no result: MARV entry inh, Lassa entry inh, HCMV inh)
CCOC(=O)c1oc2ccc(CNCCO)c(Cl)c2c1C	MARV entry inh inconclusive
CCCC(=O)Nc1ccc2nc(SCCOc3ccccc3)sc2c1	HCMV inh -60.0
COc1cc(OC)c(-c2cc(C(=O)NCc3ccc(F)cc3)c3c(-c4ccccc4)[nH]nc3n2)cc1OC	Lassa entry inh inconclusive, Vaccinia mCherry inconclusive, HCMV inh -93 (no result: MARV entry inh)
O=C(Nc1ccc(NC(=O)c2ccco2)cc1)c1ccco1	none
COc1ccc(-c2nc(C)c(CCNC(=O)c3cccc(C)c3)s2)cc1OC	none (no result: MARV entry inh)
COC(=O)NC(c1ccccc1)c1c[nH]c2ccc(OC)cc12 (configuration not stated)	none (no result: Vaccinia Venus, FMDV inh, Lassa entry inh, Vaccinia mCherry, HCMV inh)

Compound activity (PubChem)
